Measurements as given in PubChem BioAssay (NCI).
About 83,000 compounds went through this panel and 20% of them were active in at least one assay; those are over-represented in the sample as a whole.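 Values shown are percent growth following 48 h exposure of cells in 96-well plates to a single concentration of compound; below 10 was considered active.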 Values without a mark were called inactive. Active and inactive are the calls of the source.

Assays:
Assay in all cases: NCI-60 one-dose screen, 48 h (100 = growth as untreated, 0 = no growth, -100 = all killed)
[1] = tested on: HCT-15 colon; conditions: 10 µM unless noted
[2] = tested on: HT29 colon; conditions: 10 µM unless noted
[3] = tested on: SNB-19 CNS; conditions: 10 µM unless noted
[4] = tested on: U251 CNS; conditions: 10 µM unless noted
[5] = tested on: PC-3 prostate; conditions: 10 µM unless noted
[6] = tested on: SK-MEL-5 melanoma; conditions: 10 µM unless noted
[7] = tested on: UACC-62 melanoma; conditions: 10 µM unless noted
[8] = tested on: LOX IMVI melanoma; conditions: 10 µM
[9] = tested on: SK-MEL-28 melanoma; conditions: 10 µM unless noted
[10] = tested on: SK-MEL-2 melanoma; conditions: 10 µM unless noted
[11] = tested on: EKVX NSCLC; conditions: 10 µM unless noted
[12] = tested on: SN12C renal; conditions: 10 µM unless noted
[13] = tested on: UO-31 renal; conditions: 10 µM unless noted
[14] = tested on: TK-10 renal; conditions: 10 µM unless noted
[15] = tested on: ACHN renal; conditions: 10 µM unless noted
[16] = tested on: CAKI-1 renal; conditions: 10 µM unless noted
[17] = tested on: A498 renal; conditions: 10 µM unless noted
[18] = tested on: CCRF-CEM leukemia; conditions: 10 µM unless noted
[19] = tested on: MOLT-4 leukemia; conditions: 10 µM unless noted
[20] = tested on: SNB-75 CNS; conditions: 10 µM unless noted

Structure (SMILES) | growth [1] | growth [2] | growth [3] | growth [4] | growth [5] | growth [6] | growth [7] | growth [8] | growth [9] | growth [10] | growth [11] | growth [12] | growth [13] | growth [14] | growth [15] | growth [16] | growth [17] | growth [18] | growth [19] | growth [20] [%]
Cn1cc(-c2cc3nc(-c4cn(C)c5ncccc45)cc(N)n3n2)c2cc(Cl)ccc21 | -64.5% (active) | -55.6% (active) | -88.1% (active) | -79.7% (active) | -82.1% (active) | -99.4% (active) | -99.6% (active) | -100% (active) | -99.9% (active) | -80% (active) | -38.5% (active) | -93.8% (active) | -87.5% (active) | -83.2% (active) | -94.4% (active) | -46.9% (active) | -75.9% (active) | -14.4% (active) | -45.7% (active) | –
CCCCCCCCc1ccc(C(=O)Nc2ccc(C)cc2C(=O)O)cc1C | 94% | 108% | – | – | 84.2% | 94.3% | 91.3% | 101% | 109% | 97.5% | 88.4% | – | 78.6% | 102% | 84.4% | 78.2% | 98.8% | 79.8% | 90.8% | 92.4
O=C(c1ccc(OCCN2CCOCC2)cc1)C1[C@H](c2ccc(Cl)cc2)[C@@H](c2ccccc2)NC12C(=O)Nc1ccc(Cl)cc12 (some centres undefined) | 16.2% | -75.4% (active) | 41% | 25.3% | 6.16% (active) | 51.6% | 40.1% | -45.5% (active) | 51.7% | 35% | 23.1% | 13.5% | 19.1% | 49.7% | 9.92% (active) | 14.8% | 88% | 31% | – | –
COc1ccc(N2N=C(c3ccc4c(c3)OCO4)CC2c2cccc(NC(=O)CCNS(=O)(=O)c3ccc(Cl)cc3)c2)cc1 (centres undefined) | 33% | 17.1% | – | 29.5% | 16.5% | – | 39.5% | 23.3% | 28.2% | 44.5% | 13.1% | – | 35.3% | 51.9% | 24.9% | 30.4% | -4.53% (active) | 18.7% | 10.3% | 49.4
COc1ccc(-c2nc3cc(C)ccc3n2CC(=O)N=Nc2c(O)[nH]c3ccc(OC)cc23)cc1 | -86.5% (active) | -20% (active) | 4.91% (active) | -80.2% (active) | -52.4% (active) | -95.9% (active) | -86.5% (active) | -98% (active) | -97.8% (active) | -14% (active) | -25.5% (active) | -95.1% (active) | -29.4% (active) | -3.46% (active) | -73.9% (active) | -51.3% (active) | 52.3% | 38.5% | -46.2% (active) | –
C/C(=N\Nc1ccc(S(N)(=O)=O)cc1)c1ccc(N=Nc2c(Nc3ccccc3)[nH][nH]c2=O)cc1 | 36.7% | 4.54% (active) | – | -46.7% (active) | – | – | -40.7% (active) | -41.2% (active) | -54.1% (active) | -51.9% (active) | 62.5% | -12.9% (active) | 86.1% | 71.9% | 42.4% | 77.1% | 35.2% | 3.59% (active) | – | 21
CC(/C=C1\SC(=S)N(CCCC(=O)NC(CC(C)C)C(=O)O)C1=O)=C\c1ccccc1 (centres undefined) | 98.6% | 119% | 93.8% | 79.6% | 55.9% | 88.1% | 76% | 53.2% | 94.8% | 101% | 101% | 90.2% | 64.4% | 131% | 54.1% | 79.5% | 145% | 89.7% | 54.9% | –
COc1c(F)ccc(C(=O)Nc2ccc3nc(NC(=O)C4CCCN(S(=O)(=O)c5cccc(Cl)c5)C4)sc3c2)c1F (centres undefined) | 68.9% | 82.2% | 80.4% | 71.5% | 57.7% | 79.6% | 78.6% | 79.6% | 92.1% | 88.5% | 92.8% | 84.3% | 75.2% | 118% | 82.4% | 74.4% | 113% | 85.3% | 42.8% | –
O=C(C1=CNC(=S)NC1c1ccc(O)cc1)c1cc2ccccc2oc1=O (centres undefined) | 104% | 106% | 97.7% | 102% | 86.7% | 101% | 95.8% | 91.5% | 118% | 101% | 107% | 99.3% | 72.4% | 130% | 108% | 87.6% | 139% | 92% | 94.1% | –
CC(=O)OC[C@@]1(C)C2CC[C@]3(C)C(CC=C4C5CC(C)(C)CC[C@]5(C(=O)Nc5ccc(F)cc5)CC[C@]43C)[C@@]2(C)C[C@@H](OC(C)=O)[C@@H]1OC(C)=O (some centres undefined) | 33.8% | 34.7% | – | 40.3% | – | 8.24% (active) | 30.3% | 11.1% | 58.6% | 32.6% | 28.1% | – | 38.6% | 56.5% | 38.6% | 44.9% | 63.1% | 29.8% | 35% | 54.4
COc1ccc(-c2nc3cc(C)ccc3n2CC(=O)N=Nc2c(O)[nH]c3ccc(Br)cc23)cc1 | -66.1% (active) | -67.4% (active) | 29.2% | -63.1% (active) | 13.9% | -45.6% (active) | -42.8% (active) | -81.9% (active) | -53.8% (active) | 61.6% | -36.5% (active) | -57.8% (active) | 53.5% | 25.6% | 15.5% | 54.6% | 136% | 58.8% | 23.3% | –
CCCSc1nc(Nc2ccc(S(N)(=O)=O)cc2)c(C#N)c(-c2cc(OC)c(OC)c(OC)c2)n1 | 15.3% | 16.6% | 43.8% | 27.4% | 12.6% | 6.41% (active) | 21% | 5.09% (active) | 35.8% | 43% | 36.6% | 20.4% | 2.53% (active) | 50.4% | 11.8% | 25.6% | 80.8% | 8.03% (active) | -35.8% (active) | –
C=C1CC[C@@H]2[C@]3(C)COC(c4cn[nH]c4-c4cccc(Cl)c4)O[C@@H]3CC[C@@]2(C)[C@@H]1C/C=C1/C(=O)OCC1O (some centres undefined) | -59.2% (active) | 0.309% (active) | 5.54% (active) | -85.8% (active) | -0.106% (active) | -79.6% (active) | -86.9% (active) | -100% (active) | -76.6% (active) | -23.7% (active) | 8.03% (active) | -69.6% (active) | -94.4% (active) | 3.28% (active) | -87.4% (active) | 32.6% | 151% | -14.9% (active) | 12.7% | –
C=C1CCC2C3(C)COC(c4ccco4)OC3CCC2(C)C1CC(Sc1ccccc1)C1=CCOC1=O (centres undefined) | 3.97% (active) | 8.59% (active) | 86.2% | 31.9% | 50.2% | 63.4% | 30.2% | -96.1% (active) | 56.1% | 80% | 105% | 21.4% | 51.8% | 123% | 70.3% | 88.2% | 137% | 0.425% (active) | 16.9% | –
Cn1cc(-c2cc3nc(-c4cn(C)c5ncc(Br)cc45)cc(N)n3n2)c2ccccc21 | -23.3% (active) | -86.1% (active) | -27% (active) | -68.8% (active) | -15.5% (active) | -94% (active) | -83.2% (active) | -100% (active) | -91.6% (active) | -73.6% (active) | -44.2% (active) | -82.2% (active) | -36.3% (active) | -32.8% (active) | -45.9% (active) | 1.08% (active) | -24.3% (active) | -23.9% (active) | -42% (active) | –
CC(C)c1sc(NC(=O)c2cc(NC(=O)c3cc(NC(=O)c4cscn4)cn3C)cn2C)nc1C(=O)NCCCN(C)C | 98.6% | 2.45% (active) | -9.66% (active) | -38.4% (active) | -26.3% (active) | -3.44% (active) | -73.5% (active) | -94% (active) | -16.3% (active) | -79.4% (active) | 27% | 19.1% | 85% | 85.3% | 98.7% | 91% | 113% | 1.16% (active) | 5.49% (active) | –
